Assay outcomes (PubChem BioAssay)
Hits are enriched below; roughly 3.4% of the tested compounds scored in any of these assays.
ADAM17 inh: ADAM17 inhibitors, primary screen, biochemical, QFRET; AID 720648, 2013; inhibition, % at 6.95 µM; Disintegrin and metalloproteinase domain-containing protein 17 (Homo sapiens), P78536; hit rate 0.83% among 370,000; recombinant ADAM17, EDANS/DABCYL FRET peptide cleavage;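 active means inhibition above the mean of compounds lying between control limits plus 3 SD, set per campaign, cut at about 8.5% in these data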
PLC-beta3 inh: human PLC-beta3 inhibitors, primary screen, biochemical, fluorescence; 1-phosphatidylinositol 4,5-bisphosphate phosphodiesterase beta-3 (Homo sapiens), Q01970; Purified PLC-beta3, fluorogenic substrate; inhibition, % at 12.2 µM; hit rate 0.18% among 370,000; in the data active means inhibition above about 11%
Target sequence (Q01970 whole entry, looked up): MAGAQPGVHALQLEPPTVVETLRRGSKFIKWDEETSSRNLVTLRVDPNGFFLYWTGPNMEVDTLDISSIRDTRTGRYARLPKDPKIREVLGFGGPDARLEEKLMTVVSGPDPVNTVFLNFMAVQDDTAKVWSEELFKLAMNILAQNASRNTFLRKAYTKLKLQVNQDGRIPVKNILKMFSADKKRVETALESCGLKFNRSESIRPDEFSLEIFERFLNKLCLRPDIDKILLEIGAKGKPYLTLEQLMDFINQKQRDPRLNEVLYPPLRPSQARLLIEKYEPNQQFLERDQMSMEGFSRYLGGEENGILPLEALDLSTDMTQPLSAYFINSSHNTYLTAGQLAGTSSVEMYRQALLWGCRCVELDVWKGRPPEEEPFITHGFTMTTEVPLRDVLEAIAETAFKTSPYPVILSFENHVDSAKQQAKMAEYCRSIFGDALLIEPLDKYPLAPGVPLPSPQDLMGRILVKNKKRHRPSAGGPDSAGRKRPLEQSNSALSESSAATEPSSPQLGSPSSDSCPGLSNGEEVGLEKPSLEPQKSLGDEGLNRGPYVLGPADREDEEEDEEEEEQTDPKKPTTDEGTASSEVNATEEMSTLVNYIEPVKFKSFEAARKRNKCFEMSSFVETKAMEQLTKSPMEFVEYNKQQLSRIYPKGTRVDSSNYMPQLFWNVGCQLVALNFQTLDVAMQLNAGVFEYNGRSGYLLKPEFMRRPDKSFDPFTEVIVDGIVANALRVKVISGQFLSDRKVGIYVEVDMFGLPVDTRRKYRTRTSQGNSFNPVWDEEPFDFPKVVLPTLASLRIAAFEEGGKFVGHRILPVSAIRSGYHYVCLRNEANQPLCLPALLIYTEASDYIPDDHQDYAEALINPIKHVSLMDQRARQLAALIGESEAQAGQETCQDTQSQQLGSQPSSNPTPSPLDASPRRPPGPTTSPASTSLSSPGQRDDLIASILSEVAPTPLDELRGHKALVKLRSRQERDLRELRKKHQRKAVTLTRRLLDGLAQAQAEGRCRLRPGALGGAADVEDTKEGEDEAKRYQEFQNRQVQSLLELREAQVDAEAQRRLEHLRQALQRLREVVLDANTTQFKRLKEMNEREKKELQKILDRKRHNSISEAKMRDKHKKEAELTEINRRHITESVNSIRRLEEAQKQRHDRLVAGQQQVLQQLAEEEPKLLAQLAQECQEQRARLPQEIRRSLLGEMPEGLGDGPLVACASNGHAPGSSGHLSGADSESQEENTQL
HGIII-sPLA2 inh: human group III sPLA2 inhibitors, primary screen, biochemical, QFRET, BODIPY PC-A2 liposome substrate. QFRET BODIPY PC-A2 liposome hydrolysis, fluorescence. inhibition, % at 12.2 µM. Group 3 secretory phospholipase A2 (Homo sapiens), Q9NZ20. hit rate 0.56% among 370,000;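 active means inhibition above mean plus 3 SD of compounds lying within the high and low control bounds, cut at about 19% in these data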
KLK7 zymogen act: proKLK7 zymogen activators, primary screen, biochemical, fluorescence intensity; activation, % at 7 µM; Kallikrein-7 (Homo sapiens), P49862; purified proKLK7, EDANS-DABCYL substrate fluorescence; 100% is mature enzyme control, 0% vehicle; hit rate 0.9% among 370,000;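 active means activation above the mean of all tested compounds plus 3 SD, computed per campaign excluding outliers beyond control limits, cut at about 13% in these data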
PLCg1 inh: PLC-gamma1 enzyme inhibitors, primary screen, biochemical, fluorescence, purified enzyme; 1-phosphatidylinositol 4,5-bisphosphate phosphodiesterase gamma-1 (Homo sapiens), P19174; fluorogenic substrate; inhibition, % at 12.2 µM; hit rate 0.84% among 370,000; in the data active means inhibition above about 9.5%
ADAM10 inh: human ADAM10 inhibitors, primary screen, biochemical, QFRET, HTS. recombinant ADAM10, EDANS/DABCYL FRET peptide cleavage, 3 h. inhibition, % at 7 µM. hit rate 0.62% among 370,000;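 active means inhibition above a per-campaign cutoff equal to the mean of compounds falling between control-based bounds plus 3 SD, cut at about 20% in these data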
proKLK7 act conf: proKLK7 zymogen activators, confirmation, biochemical, fluorescence intensity, triplicate. shares compounds with KLK7 zymogen act. purified proKLK7, EDANS-DABCYL substrate fluorescence; scaled: vehicle 0, mature enzyme 100. activation, % at 7 µM. hit rate 68% among 3,200;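 active means activation, as change over the incubation, above the mean of all tested compounds plus 3 SD, cut at about 13% in these data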
EDANS interfere: EDANS-DABCYL substrate optical interference, artefact control for kallikrein-7 zymogen activator project, biochemical, fluorescence intensity, high throughput. no enzyme, 4 h; solvent 0%, active enzyme control 100%. shares compounds with KLK7 zymogen act. activation, % at 7 µM. hit rate 80% among 3,200;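 active means activation above the all-compound mean plus 3 SD, ignoring values outside control-based bounds, cut at about 4.8% in these data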;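 further: value is the 4 h activation minus the activation read at time zero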
K7 EDANS ctr: counter-screen for kallikrein-7 activators: EDANS-DABCYL interference, dose response; shares compounds with KLK7 zymogen act; EDANS-DABCYL peptide fluorescence interference, no enzyme; EC50, µM; hit rate 20% among 250; AID 720493;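 active means compounds that raise the fluorescence signal in this interference counterscreen, with EC50 at or below 10 µM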;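 further: intact quenched peptide substrate alone read at 355 nm excitation and 520 nm emission; signal is fluorescence gain from T0 to T4 after four hours at room temperature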
Numbers stand for hits; i = inactive; nt = no result given.

SMILES	ADAM17 inh	PLC-beta3 inh	HGIII-sPLA2 inh	KLK7 zymogen act	PLCg1 inh	ADAM10 inh	proKLK7 act conf	EDANS interfere	others
CC(=C1SC(=S)NC1=O)c1ccc(Cl)c(O)c1	i	i	i	i	i	i	nt	nt
NS(=O)(=O)c1ccc(NC(=O)/C=C/c2ccc3c(c2)OCO3)cc1	i	i	i	i	i	i	nt	nt
CCCCc1c(-c2ccccc2OC)ncn1Cc1ccc(OC)c(Cl)c1	i	i	i	i	i	i	nt	nt
O=c1c2ccccc2c(C=NC2CCS(=O)(=O)C2)c(O)n1-c1ccccc1 (stereo not drawn)	i	i	i	13.7	i	i	14.6	15.8
CCN(CC)C(=O)[C@H]1C[C@H](CC(=O)NC/C=C(\C)CCC=C(C)C)C(=O)N2CCc3c([nH]c4cc(-c5ccco5)ccc34)[C@]12C	i	i	i	19	i	i	i	12
CC(C)NC[C@H](O)c1ccc(O)c(O)c1	i	i	i	47.3	i	i	49.0	51.0
COc1ccc2[nH]c(=O)c(CN(C(C)=O)c3ccc(C)c(C)c3)cc2c1	i	i	i	i	i	i	nt	nt
CCSc1nsc(NC(=O)Nc2ccccc2F)n1	i	i	i	i	i	i	nt	nt
Cc1cnc(-c2nnc(N(C)C(=O)c3cccnc3)s2)cn1	i	i	i	42	i	i	72	74
O=C(Nc1ccc(S(=O)(=O)N2CCCC2)cc1)Nc1ccc(F)cc1F	i	i	i	i	i	i	nt	nt
CCOc1cc(S(=O)(=O)NC2CC(C)(C)NC(C)(C)C2)ccc1Cl	i	i	i	i	i	i	nt	nt
N#Cc1c(N)n(CCNC(=O)c2ccccc2)c2nc3ccccc3nc12	i	i	i	42.1	i	i	68.5	59.2
CC(C)OC(=O)Cn1nnc(-c2ccccc2)n1	i	i	i	i	i	i	nt	nt
Cc1cc(=O)oc2cc(OCC(=O)N3CCOCC3)c(Cl)cc12	i	i	i	18	i	i	33	24	K7 EDANS ctr=i
CCN(CC(=O)NC(C)(C)C)C(=O)CN1c2cccc3cccc(c23)S1(=O)=O	i	i	i	15	i	i	i	i
COc1ccc(OC)c(C2C(C#N)=C(N)Oc3c2c(C)nn3-c2cccc(Cl)c2)c1 (stereo not drawn)	i	i	i	19	i	i	35	33
O=C1CC2CCCC(C1)S2=O (stereo not drawn)	i	i	i	i	i	i	nt	nt
CC1(C)Cc2c(ccc3ccccc23)C2=C(C(=O)N3CCCC3)C(=O)C(=O)N21	i	i	i	13.2	i	i	i	i
Cc1oc2c(CN3CCCC3)c(O)ccc2c(=O)c1Oc1ccccc1Br	i	i	i	83	i	i	56	76
CCOC(=O)c1[nH]c2cc(OC)c(OC)cc2c1N	i	i	i	13	i	i	30	31
COc1ccc2cc(C3=CC(=O)CCC3)ccc2c1	i	i	i	24.0	i	i	i	i
Cc1ccc2cc3cc(C(=O)NCCCN4CCCCCC4)oc3nc2c1	i	i	i	18	i	i	i	11
CCOC(=O)C(C)(C)n1nnc(-c2ccc([N+](=O)[O-])cc2)n1	i	i	i	i	i	i	nt	nt
CCOC(=O)c1oc2ccc(OC)cc2c1NC(=O)CN1CCN(C)CC1	i	i	i	15.9	i	i	i	i
Cc1c(NC(=O)c2nn(C(C)C)c(=O)c3ccccc23)c(=O)n(-c2ccccc2)n1C	i	i	i	i	i	i	nt	nt
SMILES	ADAM17 inh	PLC-beta3 inh	HGIII-sPLA2 inh	KLK7 zymogen act	PLCg1 inh	ADAM10 inh	proKLK7 act conf	EDANS interfere	others
CCOC(=O)N1CCN(S(=O)(=O)c2ccc(C(=O)Nc3sc4c(c3C(N)=O)CC(C)(C)NC4(C)C)cc2)CC1	i	i	i	57	i	i	i	i
C=CC[C@@H](CC(=O)N[C@@H](CO)Cc1ccccc1)C(=O)N[C@H](COC(=O)[C@@H](CC=C)Cc1ccc(F)cc1)Cc1ccccc1	i	i	i	i	i	i	nt	nt
CCOC(=O)c1[nH]c2ccc(OC)cc2c1NC(=O)CCN1CCSCC1	i	i	i	17.4	i	i	i	10.1
COC(=O)[C@]12C[C@H](CC(=O)NCc3cccc(C(F)(F)F)c3)C(=O)N(CCc3ccc(OC)c(OC)c3)C1=C[C@H](C(C)(C)C)O[C@@H]2C	i	i	i	i	i	i	nt	nt
N#Cc1cc2cc3c(cc2nc1N1CCOCC1)OCO3	i	i	i	18.0	i	i	114.3	122.9
OCCNc1c2ccccc2nc2c(F)c(F)c(F)c(F)c12	i	i	i	17.6	i	i	19.0	8.6	K7 EDANS ctr=i
CC(C)CNC(=S)NC1CC2CCCC(C1)N2Cc1ccco1 (stereo not drawn)	i	i	i	i	i	i	nt	nt
N#C/C(=C\c1cccnc1)C(=O)Nc1ccc(S(N)(=O)=O)cc1	i	i	i	i	i	i	nt	nt
C=CCN1C(=O)/C(=C/c2ccc(OCC(=O)O)cc2)S/C1=N/c1nccs1	i	i	i	i	i	i	nt	nt
COc1cc(CCC(C)=O)ccc1OC(=O)c1c(-c2c(F)cccc2Cl)noc1C	i	i	i	i	i	i	nt	nt
Cc1ccc(NC(=O)N(Cc2ccco2)C(C)c2ccco2)cc1C (stereo not drawn)	i	i	i	i	i	i	nt	nt
COc1ccc(N2CCN(C(C)C(=O)Nc3nnc(C)s3)CC2)cc1 (stereo not drawn)	i	i	i	i	i	i	nt	nt
NC(=O)c1cc2ccccc2oc1=NCc1ccccc1	i	i	i	i	i	i	nt	nt
Cc1ccc(-c2cn3cccnc3n2)cc1NC(=O)c1ccc(Br)o1	i	i	i	22	i	i	17	4.9	K7 EDANS ctr=i
CCCCNC(=O)C[C@@H]1C[C@@]2(C(=O)OCC)CCCC=C2N(Cc2ccc(Cl)cc2Cl)C1=O	i	i	i	i	i	i	nt	nt
O=C(c1cc2c(ccc3ccccc32)oc1=O)N1CCN(CCO)CC1	i	i	i	26.1	i	i	i	9.8
Cc1cc2c(cn1)C(CCC#N)(CCC#N)c1ccccc1-2	i	i	i	i	i	i	nt	nt
CCc1ccc([C@@H]2CC(=O)[C@@H]3CN(S(=O)(=O)c4ccc(Cl)cc4)[C@H](c4ccc(C)cc4)C[C@@H]3N2S(=O)(=O)c2ccc(C)cc2)cc1	i	i	i	i	i	i	nt	nt
O=C(NCC(c1ccccc1)c1ccccc1)[C@H](Cc1ccccc1)NC1(C(=O)NC2CCCCC2)CCCCCC1	i	i	i	nt	i	i	nt	nt
